Assay results: PubChem BioAssay AID743381 (National Center for Advancing Translational Sciences (NCATS), 2014)
Records with an inconclusive call do not appear. The source made the active and inactive calls. Calls come from the whole dose curve; as a rule, active = well fitted inhibition curve with a large enough effect; inconclusive = small, poorly fitted or top-dose-only effect; inactive = flat fitted curve, though single readings scatter.

The compounds below were run against Phosphatidylinositol 5-phosphate 4-kinase type-2 alpha (Homo sapiens) (UniProt P48426) (assay: qHTS for Inhibitors of PI5P4K: PI5P4K-alpha Confirmatory Assay for Probe SAR). Conditions: Purified PI5P4Kalpha, ADP-Glo luminescence, 60 min; series mostly up to 76.9 µM.
Text: In addition to finding PI5P, we discovered the type II phosphatidylinositol 5-phosphate 4-kinase (PI5P4K) family (alpha, beta, gamma isoforms) that catalyze the conversion of PI5P to PI(4,5)P2. Alternatively, PI(4,5)P2 can also be synthesized through phosphatidylinositol-4-phosphate (PI4P) by the type I phosphatidylinositol 4-phosphate 5-kinases (PI4P5K). These PI5P4K enzymes therefore represent one way by which cells can regulate endogenous PI5P levels and play important roles in insulin signaling and in stress responses. […] A qHTS PI5P4Kalpha ADP-Glo assay was developed to identify specific modulators of human PI5P4K, phosphatidylinositol-5-phosphate 4-kinase (Type II PIPK). This assay was screened against the MLSMR containing ~400,000 small molecules (PubChem AID 652105). The same assay was used to validate subsequent Medicinal Chemistry efforts on the active compounds and its analogs. Inhibition of the enzyme activity (signal decrease) is the desired outcome for this assay. Davis et al., PLoS One. 2013; 8(1):e54127. NIH Chemical Genomics Center [NCGC] NIH Molecular Libraries Probe Centers Network [MLPCN] MLPCN Grant: MH096575 Assay Submitter (PI): Atsuo Sasaki, Beth Israel Deaconess Medical Center
Two microliter of PI5P4Kalpha/substrate buffer (columns 1-2, 5-48) was dispensed into Greiner white solid bottom 1536-well assay plates; column 3 received only PI5P4Kalpha buffer as no substrate control; column 4 receives only substrate buffer as no PI5P4Kalpha controls. Final assay buffer consists of 0.038 M HEPES pH 7.4, 0.28 mM EGTA, 0.1 % CHAPS, and 5% DMSO (final concentration). Compounds were then transferred via Kalypsys pin tool equipped with 1536-pin array. Following addition of compound, 1 uL of ATP (5 uM final concentration) was added to initiate the reaction. ATP was diluted in an assay buffer consisting of 0.02 M HEPES pH 7.4, 60 mM MgCl2, 15 uM ATP, and 0.1% CHAPS. The plates were then incubated at room temperature for 60 minutes. ADP-Glo reagent 1 was added and plates incubated for 45 minutes. ADP-Glo reagent 2 was added and the plates were incubated for 30 minutes. The plates were transferred to a ViewLux high-throughput CCD imager (PerkinElmer) wherein single end-point measurements of luminescence were acquired using a clear filter.

Sequence of Phosphatidylinositol 5-phosphate 4-kinase type-2 alpha (Homo sapiens) (P48426 whole entry, looked up, canonical isoform): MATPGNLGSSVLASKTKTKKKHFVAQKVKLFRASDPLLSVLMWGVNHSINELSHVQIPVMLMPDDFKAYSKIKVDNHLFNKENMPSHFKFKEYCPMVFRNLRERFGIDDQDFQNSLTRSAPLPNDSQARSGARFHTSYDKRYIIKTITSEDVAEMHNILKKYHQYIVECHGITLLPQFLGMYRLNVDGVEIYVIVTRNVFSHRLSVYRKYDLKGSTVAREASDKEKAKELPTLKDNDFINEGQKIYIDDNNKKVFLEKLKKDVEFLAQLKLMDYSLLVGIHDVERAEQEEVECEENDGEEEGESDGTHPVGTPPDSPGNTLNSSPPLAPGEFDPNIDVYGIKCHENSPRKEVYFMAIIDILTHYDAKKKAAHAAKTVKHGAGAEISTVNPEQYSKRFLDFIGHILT

| Compound | Potency |
| --- | --- |
| O=C1Nc2ccccc2C12CC2c1cc(Cl)c(O)c(Cl)c1 (centres undefined) | 10.9 µM (active) |
| O=C1Nc2ccccc2/C1=C\c1ccc(O)cc1 | 24.4 µM (active) |
| Cc1cccc2c1NC(=O)/C2=C/c1cc(Cl)c(O)c(Cl)c1 | 0.547 µM (active) |
| O=C1Nc2ccccc2/C1=C/c1ccc[nH]1 | inactive |
| O=C1Nc2ccccc2/C1=C\c1ccc([N+](=O)[O-])cc1 | 2.74 µM (active) |
| COc1cc(/C=C2/C(=O)Nc3ccccc32)cc(OC)c1O | 30.7 µM (active) |
| COc1ccc(/C=C2/C(=O)Nc3ccccc32)cc1O | 0.772 µM (active) |
| O=C1Nc2ccccc2/C1=C\c1cc(F)c(O)c(F)c1 | 0.487 µM (active) |
| COc1cc(/C=C2\C(=O)Nc3ccccc32)ccc1O | 19.4 µM (active) |
| O=C1Nc2ccccc2/C1=C\c1ccc(O)c(F)c1 | 2.18 µM (active) |
| O=C1Nc2cccc(Cl)c2/C1=C\c1cc(Cl)c(O)c(Cl)c1 | 3.07 µM (active) |
| O=C1Nc2ccccc2/C1=C\c1cc(Br)c(O)c(Br)c1 | 1.22 µM (active) |
| O=C1Nc2ccccc2/C1=C/c1cccc(C(=O)O)c1 | 10.9 µM (active) |
| O=C1Nc2ccccc2/C1=C/c1cc(Cl)c(O)c(Cl)c1 | 0.867 µM (active) |
